Source: PubChem BioAssay AID602163 (The Scripps Research Institute Molecular Screening Center, 2012)
Among all 360,000 compounds or so, about 1,100 (0.31%) were called active. Cut-off read from the data, not from the text of the source: active = activation above about 7.5%; inactive = the rest. The full list was thinned out, with actives kept by preference.

Test system: Methionine sulfoxide reductase A (Bos taurus)
Assay: activation of methionine sulfoxide reductase A – biochemical, absorbance, bovine, HTS, primary screen (AID 602163);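 note: 0% = vehicle and 100% = reference activator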
Conditions: purified bovine MsrA, absorbance read-out; at 10.6 µM; active compounds read high

| Compound | activation |
| --- | --- |
| O=C(O)C#Cc1cccc2ccccc12 | -6.37% (inactive) |
| CC(=O)N(O)CCCCCNC(=O)CCC(=O)N(O)CCCCCNC(=O)CCC(=O)N(O)CCCCCNC(=O)CCC(=O)O | 8.82% (active) |
| CC(C)(C)C(=O)CCN1C(=O)C2(OCCO2)c2ccccc21 | 10.5% (active) |
| COc1ccc(NC(=O)CSc2nnnn2-c2cccc(OC)c2)cc1 | -2.59% (inactive) |
| CCN(CC(=O)Nc1ccccc1OC)C(=O)Cn1cnc2ccccc2c1=O | -6.89% (inactive) |
| COc1ccc([C@H]2N[C@]3(CCCN(CC4CCCCC4)C3=O)[C@H]3C(=O)N(C)C(=O)[C@@H]23)cc1 | -4.49% (inactive) |
| S=c1[nH]nc(NCCc2ccccc2)s1 | 10.4% (active) |
| COc1ccccc1-n1c(C)nc2cc(C(=O)NCc3ccc4c(c3)OCO4)ccc21 | -1.98% (inactive) |
| CC[C@]1(O)C[C@@H]2CN(CCc3c([nH]c4ccccc34)[C@@](C(=O)OC)(c3cc4c(cc3OC)N(C)[C@H]3[C@@](O)(C(=O)OC)[C@H](OC(C)=O)[C@]5(CC)C=CCN6CC[C@]43[C@@H]65)C2)C1 | -0.23% (inactive) |
| CCOC(=O)C(C)n1cnc2c(nnn2-c2cccc(OC)c2)c1=O (stereo not drawn) | -0.63% (inactive) |
| NC(=O)c1cc(-c2cccnc2)nc2ccc(Br)cc12 | -2.46% (inactive) |
| O=C1C(Sc2cccc(F)c2)=C[C@@]2(O)CC[C@@H](O)[C@]1(Sc1cccc(F)c1)[C@H]2O | 11.4% (active) |
| CCN(CC(=O)Nc1ccccc1OC)C(=O)CC1CC2CCC1C2 (stereo not drawn) | 7.82% (active) |
| COc1cc(C(=O)OCCCN2CCOCC2)cc(OC)c1OC | -0.8% (inactive) |
| S=c1[nH]nc2c3c4c(sc3ncn12)CCCC4 | 12.9% (active) |
| CC(C)c1ccc(Nc2ncccc2C#N)cc1 | -0.47% (inactive) |
| Cc1cccc(-n2cnc(C(=O)NNC(=S)Nc3ccccc3)c2)n1 | -2.6% (inactive) |
| S=c1[nH]nc(Nc2ccccc2)s1 | 3.66% (inactive) |
| COC(=O)c1scc(S(=O)(=O)C(C)(C)C)c1-n1cccc1 | -1.27% (inactive) |
| O=C(c1ccco1)N1CCN(Cc2cccc(C(F)(F)F)c2)CC1 | 7.76% (active) |
| CCOc1ccc(CCNC(=O)COC(=O)C2CCN(S(=O)(=O)c3ccccc3)CC2)cc1OCC | -3.79% (inactive) |
| CCCCNC(=O)OC(C)CNC(=O)OC (stereo not drawn) | 8.8% (active) |

| Compound | activation |
| --- | --- |
| CCCCCCNC(=O)CSc1nccn1Cc1ccccc1 | -3.24% (inactive) |
| FC(F)(F)C1CCCN(c2nsc3ccccc23)C1 (stereo not drawn) | 13% (active) |
| Nc1c(NCCc2ccccc2)c2ccccc2oc1=O | -3.29% (inactive) |
| CC1CCc2[nH]c3ccc(C(=O)N(C)CC(=O)Nc4cccc(F)c4)cc3c2C1 (stereo not drawn) | -0.36% (inactive) |
| CCN(C(=O)Cc1nc(N)n[nH]1)C1(C(=O)Nc2ccccc2)CCCCC1 | -1.75% (inactive) |
| COc1ccc(/C=C/C2=CC(C)(C)NC(=S)N2)c(OC)c1 | -3.37% (inactive) |
| CCCN(CC(=O)Nc1ccccc1C)C(=O)c1cc(=O)[nH]c2ccccc12 | -8.69% (inactive) |
| O=C(Nc1ccc2c(c1)C(=O)OC2)Nc1cccc2ccccc12 | -5.72% (inactive) |
| CSC1=NC2(C)CCCCC2C12C=CC(=O)C=C2 (stereo not drawn) | -3.42% (inactive) |
| Cc1ccc(C)c(NC(=O)CSc2nnc(Cc3cccn3C)n2-c2ccc(F)cc2)c1 | 9.61% (active) |
| CC(C)NC(=S)NN=C1CCCCCCCCCCC1 | -2.24% (inactive) |
| CCCN(CC(=O)Nc1ccccc1C)C(=O)c1ccc2[nH]c3c(c2c1)CC(C)CC3 (stereo not drawn) | 17.2% (active) |
| CCCNCc1cc(OCC)c(OCC(=O)Nc2ccccc2)cc1Br | -1.95% (inactive) |
| COc1ccc(C(CNC(=O)c2cccnc2SC)N2CCOCC2)cc1 (stereo not drawn) | -1.39% (inactive) |
| COc1ccccc1NC(=O)C1CCCN1S(=O)(=O)c1ccc(Cl)cc1 (stereo not drawn) | -9.31% (inactive) |
| CCOC(=O)c1cc(-c2sc(NC(=O)c3ccccc3)nc2C)n(CCO)n1 | -3.15% (inactive) |
| CCCCNC(=O)C1(c2ccc(OC)cc2)CCOCC1 | 2.44% (inactive) |
| Cc1noc(NS(=O)(=O)c2ccc(NC(=O)C34CCC(CC3)C4)cc2)c1C | 7.83% (active) |
| O=C(NCCOc1ccccc1)N1[C@H]2CC[C@@H]1C=C(c1ccc(F)cc1OCc1ccccc1)C2 | -0.63% (inactive) |
| Cc1cc(OCc2cc(C(=O)NCc3cc(C(C)C)no3)no2)cc(C)c1Cl | -8.01% (inactive) |
| C=C(C)C(=O)O[C@H]1C/C(C)=C\C(=O)/C=C(\C)[C@H](O)[C@@H]2OC(=O)C(=C)[C@@H]21 | -5.09% (inactive) |
| CC(C)CCNC(=O)C1CCC(CNc2c(N3CCC(C)CC3)c(=O)c2=O)CC1 (stereo not drawn) | -7.85% (inactive) |

| Compound | activation |
| --- | --- |
| CN1CCN(Cc2c(C(=O)N3CCc4ccccc4C3)nc3ccc(Cl)cn23)CC1 | -13% (inactive) |
| COc1ccc(S(=O)(=O)NC(=O)C2(C)CCN2C(=O)COc2ccc(Cl)cc2)cc1 (stereo not drawn) | -2.84% (inactive) |
| O=C(NC1CCc2ccccc21)C12CN(Cc3ccccc3)CC1C(c1cccc([N+](=O)[O-])c1)=NO2 (stereo not drawn) | -4.81% (inactive) |
| Cc1ccc(S(=O)(=O)N(CC(=O)NN=C2CCN(C)CC2)c2ccc(F)cc2)cc1 | -2.23% (inactive) |
| CCOc1ccccc1OCCCNCc1ccccc1 | 8.23% (active) |
| CCCc1c(C)nc2c(Br)cccc2c1Cl | -2.47% (inactive) |
| COc1cccc(CNCCc2c[nH]c3ccccc23)c1OCc1ccccc1F | 7.97% (active) |
| C/C(Cc1ccccc1)=N\NC(=O)CNC(=O)c1ccc2c(c1)OCCO2 | -1.01% (inactive) |
| Nc1[nH]c(=S)nc2nc(-c3ccccc3)c(-c3ccccc3)nc12 | 4.05% (inactive) |
| Cc1nccn1CCCNC(=O)CC1C(=O)NCCN1Cc1ccc(Cl)c(F)c1 (stereo not drawn) | -5.91% (inactive) |
| Cc1cc(=O)oc2c1ccc1ccccc12 | -2.71% (inactive) |
| COc1cccc(CNn2cn[nH]c2=S)c1OCc1ccccc1 | -8.32% (inactive) |
| C/C=C/C(=O)OCC(=O)Nc1ccc(F)cc1Cl | -7.53% (inactive) |
| Oc1cc(O)c2c(c1)OC(c1ccc(O)c(O)c1)C(O)C2 (stereo not drawn) | -3.17% (inactive) |
| O=C(COC(=O)CSc1nnc(-c2ccc(Cl)cc2)o1)Nc1cc(Cl)cc(Cl)c1 | -3.64% (inactive) |
| COc1ccc(Cl)cc1NS(=O)(=O)c1cccc(C(=O)NCC2CCCO2)c1 (stereo not drawn) | 8.29% (active) |
| Cc1cccc(NC(=O)CSc2nnc(CCCCCNC(=O)OC(C)(C)C)o2)c1C | -0.45% (inactive) |
| CCN(CC)CCCC(C)n1c2nc(=O)[nH]c(=O)c-2nc2cc(Cl)ccc21 (stereo not drawn) | 11.7% (active) |
| CN(C(=O)c1cccc(NC(=O)Cc2ccc(NC(=O)C3CCCN(C(=O)C4CCCC4)C3)cc2)c1)C1CCC1 (stereo not drawn) | -1.96% (inactive) |
| CC1=NNC(=O)C1CCC(=O)N/N=C(\C)c1ccc(Cl)cc1 (stereo not drawn) | 19.6% (active) |
| Cc1ccc(NC(=O)c2cc([N+](=O)[O-])ccc2Cl)c(O)c1 | -10% (inactive) |
| Cc1cccc(NC(=O)Cn2c(=O)n(Cc3ccccc3)c(=O)c3c(C)c(C)sc32)c1 | -2.33% (inactive) |

| Compound | activation |
| --- | --- |
| c1ccc(CNCc2ccc(CNCc3ccccc3)cc2)cc1 | -4.45% (inactive) |
| CCn1c(SCC(=O)Nc2cc(C)ccc2C)nnc1-c1cnccn1 | -14% (inactive) |
| CCC(C)CCN1CCN=C1N(C)C (stereo not drawn) | -6.93% (inactive) |
| CSc1ccc(CN(C)CC(=O)NCc2ccc(F)cc2)cc1 | -2.54% (inactive) |
| CCC(C)N1C(=O)S/C(=C/c2ccc(Sc3nc4ccccc4[nH]3)o2)C1=O (stereo not drawn) | -7.08% (inactive) |
| CCc1cc2c(=O)n(-c3ccccc3)c(SCC(=O)O)nc2s1 | -3.91% (inactive) |
| Cn1nnnc1SCC(=O)N1CCN(C(c2ccccc2)c2ccccc2)CC1 | -4.74% (inactive) |
| CCn1c(=S)[nH]c2sc3c(c2c1=O)CCCCC3 | 1.11% (inactive) |
| COC(C/C=C/C(=O)[C@@H](C)OCc1ccccc1)OC | 5.11% (inactive) |
| COc1ccc(C(CNC(=O)CSc2ccccc2)N2CCOCC2)cc1 (stereo not drawn) | -2.38% (inactive) |
| O=C(Nc1ccc(S(=O)(=O)Nc2ncccn2)cc1)C12CC3CC(CC(C3)C1)C2 | -5.78% (inactive) |
| Cc1ccc(S(=O)(=O)N2CCC(C(=O)N3CCCCCCC3)CC2)cc1 | -4.45% (inactive) |
| COC(=O)c1c(C)cc(O)c(C)c1O | 3.54% (inactive) |
| COc1ccc2cc(C(=O)C3CCCN(C(=O)c4sc(C)nc4C)C3)ccc2c1 (stereo not drawn) | -0.96% (inactive) |
| CC(C)(C)N1C(=O)c2c(C(=O)OCc3ccccc3)[nH]c(-c3ccccc3)c2C1=O | -2.85% (inactive) |
| Nc1ccc2[nH]c(=S)sc2c1 | 0.61% (inactive) |
| CCN(/N=C/c1ccc(N(C)C)cc1)c1nc2ccccc2[nH]1 | -3.63% (inactive) |
| COc1ccc(C(=O)OCC(=O)Nc2ccc3[nH]c(=O)[nH]c3c2)c(OC)c1OC | 1.62% (inactive) |
| CCc1ccc(NC(=O)CSc2nnc(-c3cnccn3)n2Cc2ccco2)cc1 | 10.3% (active) |
| O=C(NCc1ccccc1)C1c2ccccc2OCC(=O)N1CCCN1CCOCC1 (stereo not drawn) | -2.2% (inactive) |
| CC(C)C[C@H]1CNC(=O)C(=O)N1C[C@@H]1CCCN1C[C@H](Cc1ccccc1)N1C[C@H](CC(C)C)N(CC2CCCCCC2)C(=O)C1=O | -1.34% (inactive) |
| CN(C(=O)c1cccc(NC(=O)Cc2ccc(NC(=O)C3CCCN(C(=O)C4CC4)C3)cc2)c1)C1CC1 (stereo not drawn) | -5.02% (inactive) |
